Potency and affinity values are given separately. The source made the active and inactive calls.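 How the source made its calls: active means compound whose falling signal curve reaches half its effect at no more than twice the top valid dose; inconclusive means flat curve with 30 to 70% inhibition, or poor fit; inactive means the rest.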
Experiment: TRPM1 promoter luciferase reporter signal decrease, dose response, MITF inhibitor project, cell-based, SK-MEL-5, dry powder, set 8 (AID 624430)
Conditions: SK-MEL-5 TRPM1 promoter luciferase reporter, 24 h; series mostly up to 35 µM; activity change, negative = inhibition: at the top concentration

Activity change, negative = inhibition, inactive:
COc1ccc(NC2=CC(=O)c3ccccc3C2=O)cc1 -70.2%, O=C1C=C(Nc2ccc(F)cc2)C(=O)c2ccccc21 12.9%, O=C1C=C(Nc2ccc3ccccc3c2)C(=O)c2ccccc21 -25.7%, CC1=C(N)C(=O)c2ccccc2C1=O 27.8%, O=C1C=C(NC2CCCCC2)C(=O)c2ccccc21 40.2%, O=C1C=C(NCc2ccccc2)C(=O)c2ccccc21 3.45%, Cc1ccc(NC2=CC(=O)c3ccccc3C2=O)cc1C -73.2%
